Data: PubChem BioAssay (Tox21)
Records with an inconclusive call do not appear. Values without a mark were called inactive. Calls of active or inactive are those of the source. Unless noted, the call rests on the fitted dose curve.

Target: D(2) dopamine receptor (Homo sapiens) (UniProt P14416)
Assay: Dopamine D2 receptor (DRD2) small molecule agonists, cell-based qHTS assay (AID 1963594); further: nearly all actives have a fitted effect of over 35% in size; further: potency means the concentration at half of the fitted maximal effect
Details: HEK293-DRD2 cAMP HTRF, agonist mode, 30 min; series mostly up to 92.4 µM; activation: at the top concentration
Procedure, shortened: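 HEK293 cells stably expressing human DRD2, pre-treated with PDE inhibitor Ro20-1724 (0.1 mM final) and compound 10 min at room temperature, then stimulated with NKH477 (200nM […]) for 30 min. cAMP read by HTRF (665/620 nm).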
On the % scale 0 is the no-effect control and ±100 the full control effect.

D(2) dopamine receptor (Homo sapiens), sequence (P14416 whole entry, looked up): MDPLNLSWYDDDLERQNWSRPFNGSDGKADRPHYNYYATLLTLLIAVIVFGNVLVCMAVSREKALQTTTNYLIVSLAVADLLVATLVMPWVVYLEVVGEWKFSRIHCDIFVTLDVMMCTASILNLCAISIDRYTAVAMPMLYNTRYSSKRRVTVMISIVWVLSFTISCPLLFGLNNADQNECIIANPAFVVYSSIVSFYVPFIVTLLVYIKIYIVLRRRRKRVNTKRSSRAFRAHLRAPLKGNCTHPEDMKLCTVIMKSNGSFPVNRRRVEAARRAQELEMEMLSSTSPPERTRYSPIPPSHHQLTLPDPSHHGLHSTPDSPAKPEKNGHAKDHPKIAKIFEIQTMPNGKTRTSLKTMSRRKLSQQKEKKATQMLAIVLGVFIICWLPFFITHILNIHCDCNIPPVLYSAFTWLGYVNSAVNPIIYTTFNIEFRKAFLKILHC

SMILES | activation | Potency
Nc1ccccc1Nc1ccccc1 | 1.33% | 
CC[C@H](C)C(=O)O[C@H]1C[C@H](O)C=C2C=C[C@H](C)[C@H](CC[C@@H](O)C[C@@H](O)CC(=O)O)[C@H]21 |  | 61.1 µM (active)
CC(=O)c1ccc2c(c1)Cc1ccccc1-2 | -3.45% | 
Cn1c(=O)c2c(ncn2CC2OCCO2)n(C)c1=O | 1.27% [at 42.5 µM] | 
C=CCc1cc(S(=O)(=O)c2ccc(O)c(CC=C)c2)ccc1O | 7.86% | 
CCCCOc1ccc(CC(=O)NO)cc1 | -5.69% [at 42.5 µM] | 
CC(C)=CC=O | 1.94% | 
O=C(O)c1cccnc1Nc1cccc(C(F)(F)F)c1 | 0.0157% [at 42.5 µM] | 
O=C1CCc2cc(OCCCCc3nnnn3C3CCCCC3)ccc2N1 | -10.2% [at 42.5 µM] | 
CCC(C)(C)OC | -2.09% | 
CC(=O)CCC1=C(C)CCCC1(C)C | -8.51% | 
CCN1CCN(C(=O)N[C@@H](C(=O)N[C@@H]2C(=O)N3[C@@H]2SC(C)(C)[C@H]3C(=O)O)c2ccccc2)C(=O)C1=O | 3.15% [at 42.5 µM] | 
CCCCCC(C)O (centres undefined) | -5.95% | 
CC1(C)O[C@@H]2C[C@H]3[C@@H]4C[C@H](F)C5=CC(=O)C=C[C@]5(C)[C@H]4[C@@H](O)C[C@]3(C)[C@]2(C(=O)CO)O1 | -0.0016% [at 42.5 µM] | 
C=C(C)C(=O)OCc1ccccc1 | 1.35% | 
O=C(Cl)c1cccc([N+](=O)[O-])c1 | -0.486% | 
CN1CC(=O)N2[C@H](c3ccc4c(c3)OCO4)c3[nH]c4ccccc4c3C[C@@H]2C1=O | 6.26% [at 42.5 µM] | 

SMILES | activation | Potency
CCCc1nc(C)c2c(=O)[nH]c(-c3cc(S(=O)(=O)N4CCN(CC)CC4)ccc3OCC)nn12 | 1.33% [at 42.5 µM] | 
COc1ccnc(CS(=O)c2nc3ccc(OC(F)F)cc3[nH]2)c1OC (centres undefined) | -11% [at 42.5 µM] | 
Cc1ccc(OC(=O)CC(C)C)cc1 | -7.25% | 
Nc1ccn([C@@H]2O[C@H](CO)[C@@H](O)[C@@H]2O)c(=O)n1 | 13.3% | 
C=C(C)C(=O)OCCOCCOC(=O)C(=C)C | -3.12% | 
CCNC(=O)NCc1cccc(Cl)c1 | 3.75% [at 42.5 µM] | 
O=C1CCCCCO1 | -3.58% | 
COc1nc(C)nc(Cl)c1NC1=NCCN1 | 14.1% [at 42.5 µM] | 
CCOC(=O)CC(=O)c1ccccc1 | -0.37% | 
CO/N=C(/C(=O)N[C@@H]1C(=O)N2C(C(=O)[O-])=C(C[n+]3ccn4ncccc43)CS[C@H]12)c1nsc(N)n1 | -4.02% [at 42.5 µM] | 
N#Cc1ccccc1O | 0.501% | 
O=C1NCC2(CCN(CCc3ccccc3)CC2)O1 | -10.4% [at 42.5 µM] | 
CN(C)C(=O)Nc1ccccc1 | 0.782% | 
CC(C)CO | -4.11% | 
CC[C@H]1OC(=O)[C@H](C)[C@@H](O[C@H]2C[C@@](C)(OC)[C@@H](O)[C@H](C)O2)[C@H](C)[C@@H](O[C@@H]2O[C@H](C)C[C@H](N(C)C)[C@H]2O)[C@](C)(O)C[C@@H](C)/C(=N\OCOCCOC)[C@H](C)[C@@H](O)[C@]1(C)O | 1.43% [at 42.5 µM] | 
CC(C)COC(=O)CCCCC(=O)OCC(C)C | -12.5% | 

Target: D(2) dopamine receptor (Homo sapiens) (UniProt P14416)
Assay: Dopamine D2 receptor (DRD2) small molecule antagonists, cell-based qHTS assay (AID 1963595; active means well fitted inhibition curve with a large enough effect in the signal ratio in the repeat runs, with a control signal flat; the % refers to the signal ratio)
Details: HEK293-DRD2 cAMP HTRF antagonist mode; series mostly up to 92.4 µM; activity change, negative = inhibition: at the top concentration
Procedure, shortened: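 HTRF cAMP read-out at 665 and 620 nm emission (340 nm excitation). Antagonist mode: compounds were tested against 12 nM quinpirole in DRD2-HEK293 cells, with 200 nM NKH477 raising cAMP and 0.1 mM Ro20-1724 blocking its breakdown.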

SMILES | activity change, negative = inhibition
Nc1ccccc1Nc1ccccc1 | -0.87%
CC[C@H](C)C(=O)O[C@H]1C[C@H](O)C=C2C=C[C@H](C)[C@H](CC[C@@H](O)C[C@@H](O)CC(=O)O)[C@H]21 | -0.577%
CC(=O)c1ccc2c(c1)Cc1ccccc1-2 | -1.53%
C=CCc1cc(S(=O)(=O)c2ccc(O)c(CC=C)c2)ccc1O | 0.841%
CC(C)=CC=O | 12.9%
CCC(C)(C)OC | 0.573%
CC(=O)CCC1=C(C)CCCC1(C)C | 1.24%
CCN1CCN(C(=O)N[C@@H](C(=O)N[C@@H]2C(=O)N3[C@@H]2SC(C)(C)[C@H]3C(=O)O)c2ccccc2)C(=O)C1=O | -1.13% [at 42.5 µM]
CC(C)(C)C(O)/C=C/c1ccc2c(c1)OCO2 (centres undefined) | 5.81% [at 42.5 µM]
CC1(C)O[C@@H]2C[C@H]3[C@@H]4C[C@H](F)C5=CC(=O)C=C[C@]5(C)[C@H]4[C@@H](O)C[C@]3(C)[C@]2(C(=O)CO)O1 | 9.36% [at 42.5 µM]
C=C(C)C(=O)OCc1ccccc1 | 17.3%
O=C(Cl)c1cccc([N+](=O)[O-])c1 | 2.61%
CN1CC(=O)N2[C@H](c3ccc4c(c3)OCO4)c3[nH]c4ccccc4c3C[C@@H]2C1=O | -7.67% [at 42.5 µM]
CCCc1nc(C)c2c(=O)[nH]c(-c3cc(S(=O)(=O)N4CCN(CC)CC4)ccc3OCC)nn12 | 1.19% [at 42.5 µM]
Cc1ccc(OC(=O)CC(C)C)cc1 | 4.3%
Nc1ccn([C@@H]2O[C@H](CO)[C@@H](O)[C@@H]2O)c(=O)n1 | 2.87%

SMILES | activity change, negative = inhibition
CN1C(C(=O)Nc2ccccn2)=C(O)c2sccc2S1(=O)=O | 7.36% [at 42.5 µM]
O=C(O)CO | -0.0088%
C=C(C)C(=O)OCCOCCOC(=O)C(=C)C | 12.2%
O=C(Nc1cccc(Cl)c1)OCC#CCCl | 9.46%
CCNC(=O)NCc1cccc(Cl)c1 | 1.28% [at 42.5 µM]
O=C1CCCCCO1 | 3.93%
COc1nc(C)nc(Cl)c1NC1=NCCN1 | 0.821% [at 42.5 µM]
Cc1ccc(Cl)c(Nc2ccccc2C(=O)O)c1Cl | 9.23% [at 42.5 µM]
CCOC(=O)CC(=O)c1ccccc1 | -2.45%
O=C1CCCCC1C1CCCCC1 (centres undefined) | -0.748%
N#Cc1ccccc1O | 8.16%
O=C1NCC2(CCN(CCc3ccccc3)CC2)O1 | -25.1% [at 42.5 µM]
CN(C)C(=O)Nc1ccccc1 | -3.78%
CC(C)CO | -1.41%
Nc1ccc(Oc2ccc(N)c(N)c2)cc1 | 8.48%
